Data on 30 compounds can be found in PubChem BioAssay (EPA / NIEHS).

Where “and” joins values, the source holds several entries; their conditions need not be identical. Equal values may be shown once. Records with an inconclusive call do not appear. Calls of active or inactive are those of the source. Rule for the calls: active = hit-call score of the fitted dose curve at least 0.9, where 1 is the maximum; inconclusive = response in the unintended direction; inactive = score below 0.9.

Estrogen receptor beta (Homo sapiens), sequence (Q92731 whole entry, looked up, the tested form may be a part): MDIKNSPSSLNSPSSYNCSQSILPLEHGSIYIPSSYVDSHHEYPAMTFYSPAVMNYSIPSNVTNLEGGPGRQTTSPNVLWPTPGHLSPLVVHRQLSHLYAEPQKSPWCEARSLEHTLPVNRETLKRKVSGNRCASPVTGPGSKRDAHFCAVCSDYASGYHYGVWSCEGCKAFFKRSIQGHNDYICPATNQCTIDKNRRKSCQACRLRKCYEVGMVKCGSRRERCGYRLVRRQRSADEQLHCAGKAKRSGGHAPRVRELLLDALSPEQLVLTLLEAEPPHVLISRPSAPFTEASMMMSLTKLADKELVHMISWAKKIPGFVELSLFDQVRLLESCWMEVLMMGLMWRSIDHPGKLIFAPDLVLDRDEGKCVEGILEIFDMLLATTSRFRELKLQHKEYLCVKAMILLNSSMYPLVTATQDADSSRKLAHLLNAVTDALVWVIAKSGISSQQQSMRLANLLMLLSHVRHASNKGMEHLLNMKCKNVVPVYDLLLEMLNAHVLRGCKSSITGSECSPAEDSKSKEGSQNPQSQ
Androgen Receptor/SRC-1 Co-activator, AR (gene 367), sequence (P10275 whole entry, looked up, the tested form may be a part): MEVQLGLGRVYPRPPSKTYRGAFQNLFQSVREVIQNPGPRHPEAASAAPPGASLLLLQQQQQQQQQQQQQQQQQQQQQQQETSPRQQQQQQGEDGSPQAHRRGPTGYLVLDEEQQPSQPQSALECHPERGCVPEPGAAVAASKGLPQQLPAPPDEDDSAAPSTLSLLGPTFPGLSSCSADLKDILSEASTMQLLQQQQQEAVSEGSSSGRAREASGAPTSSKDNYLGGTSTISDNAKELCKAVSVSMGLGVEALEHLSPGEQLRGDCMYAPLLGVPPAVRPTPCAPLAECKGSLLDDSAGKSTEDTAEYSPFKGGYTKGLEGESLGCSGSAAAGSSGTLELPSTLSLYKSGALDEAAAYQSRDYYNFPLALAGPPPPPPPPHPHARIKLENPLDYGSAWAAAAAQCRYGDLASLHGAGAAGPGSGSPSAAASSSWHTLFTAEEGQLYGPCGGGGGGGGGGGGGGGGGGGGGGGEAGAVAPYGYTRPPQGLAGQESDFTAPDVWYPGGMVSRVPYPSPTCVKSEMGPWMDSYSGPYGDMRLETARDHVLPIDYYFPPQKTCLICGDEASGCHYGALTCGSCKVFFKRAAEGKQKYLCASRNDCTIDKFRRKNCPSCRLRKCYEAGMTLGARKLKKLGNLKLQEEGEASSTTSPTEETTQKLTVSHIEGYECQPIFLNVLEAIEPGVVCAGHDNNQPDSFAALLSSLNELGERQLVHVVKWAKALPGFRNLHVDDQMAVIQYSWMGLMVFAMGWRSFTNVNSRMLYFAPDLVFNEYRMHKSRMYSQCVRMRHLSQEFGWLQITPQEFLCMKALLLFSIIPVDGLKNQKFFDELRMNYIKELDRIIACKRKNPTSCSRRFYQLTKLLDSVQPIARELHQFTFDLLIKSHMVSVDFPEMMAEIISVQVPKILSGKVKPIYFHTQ
rat Mineralocorticoid Receptor (MR), Nr3c2 (gene 25672), sequence (P22199 whole entry, looked up): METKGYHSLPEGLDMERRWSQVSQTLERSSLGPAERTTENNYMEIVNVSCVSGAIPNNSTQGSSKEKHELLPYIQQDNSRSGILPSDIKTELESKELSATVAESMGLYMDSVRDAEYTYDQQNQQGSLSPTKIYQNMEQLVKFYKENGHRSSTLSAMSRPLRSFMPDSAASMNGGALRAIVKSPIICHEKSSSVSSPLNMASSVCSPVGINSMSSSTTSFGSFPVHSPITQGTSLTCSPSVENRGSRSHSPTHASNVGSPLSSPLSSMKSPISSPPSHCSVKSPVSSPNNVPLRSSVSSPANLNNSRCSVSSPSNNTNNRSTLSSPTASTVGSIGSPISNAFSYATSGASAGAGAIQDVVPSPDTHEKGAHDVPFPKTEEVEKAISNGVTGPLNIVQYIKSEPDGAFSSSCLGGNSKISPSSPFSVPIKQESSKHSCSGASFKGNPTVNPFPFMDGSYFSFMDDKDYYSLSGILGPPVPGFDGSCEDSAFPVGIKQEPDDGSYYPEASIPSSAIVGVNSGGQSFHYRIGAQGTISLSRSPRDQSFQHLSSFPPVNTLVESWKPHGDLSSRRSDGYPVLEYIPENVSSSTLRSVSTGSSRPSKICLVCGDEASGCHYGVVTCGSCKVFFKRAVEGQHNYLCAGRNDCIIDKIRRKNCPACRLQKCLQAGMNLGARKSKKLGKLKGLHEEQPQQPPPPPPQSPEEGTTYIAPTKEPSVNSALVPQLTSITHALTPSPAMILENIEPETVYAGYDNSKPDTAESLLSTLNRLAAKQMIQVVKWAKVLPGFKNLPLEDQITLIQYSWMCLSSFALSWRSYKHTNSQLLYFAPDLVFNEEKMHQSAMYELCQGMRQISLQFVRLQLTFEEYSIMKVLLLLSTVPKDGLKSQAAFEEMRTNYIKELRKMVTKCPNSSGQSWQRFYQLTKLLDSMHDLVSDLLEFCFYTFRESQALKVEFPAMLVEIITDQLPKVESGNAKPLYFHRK

One experiment addresses Androgen Receptor/SRC-1 Co-activator, AR (gene 367) (UniProt P10275). As to the kind of experiment: OT_AR_ARSRC1_0960: Odyssey Thera (OT) 16-hour HEK293T Protein-Complementation Assay for Androgen Receptor/SRC-1 Co-activator (AID 2283353).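 Note: actives raise the signal above DMSO so potency reflects increased AR and SRC-1 complex.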 The gist of the method: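 Interaction of AR with SRC-1 was followed by YFP fragment complementation in HEK293T cells after 16 h of dosing. Gain of nuclear-over-cytoplasmic 488 nm fluorescence against DMSO controls defined activity.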
`C[C@]12C=CC3=C4CCC(=O)C=C4CC[C@H]3[C@@H]1CC[C@@H]2O`: the AC50 was 1.14 nM (active) and 2.3 nM (active) and 30 nM (active). The same measure, in the same setting: the figure for `Cc1cc(N=Nc2ccccc2C)ccc1N` is 36 µM (active). As for `CC(C)N(Cc1ccccc1)C(=O)C(C)(C)C`, the compound was classed as inactive. Consider `Nc1ccc([N+](=O)[O-])cc1`, for which the outcome was inactive. Consider `CC(C)(O)c1cnn2c(-c3ccc(F)c(-c4c(F)cccc4C#N)c3)cnc2n1`, for which the AC50 was 31.7 µM (active). On the same count and under the same terms, next, `COC(=O)Nc1nc2ccccc2[nH]1`: 3.78 µM (active). Consider `O=C1CCCO1`, for which the result was inactive. For `CC(C)(OOC(C)(C)c1ccccc1)c1ccccc1`, the AC50 was 76.2 µM (active).

The next experiment has as its target rat Mineralocorticoid Receptor (MR), Nr3c2 (gene 25672) (UniProt P22199). Nature of the experiment: NVS_NR_rMR: NovaScreen (NVS) Nuclear Receptor Binding Assay for rat Mineralocorticoid Receptor (MR) (AID 2283355). The gist of the method:
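Adrenalectomized rat brain supernatant was dosed with test chemical, then radioligand binding was measured by scintillation counting at 24 h. Initial testing ran in duplicate at 25 uM, followed by concentration series for actives.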
In the case of `C[C@]12C=CC3=C4CCC(=O)C=C4CC[C@H]3[C@@H]1CC[C@@H]2O`, the AC50 is 69.1 nM (active) and 245 nM (active).

Regarding `CN(C)c1ccc(C(=O)c2ccc(N(C)C)cc2)cc1`, the result was inactive. For the compound `c1ccc(C2CO2)cc1` (stereo not drawn), the result was inactive.

A further experiment addresses Estrogen receptor beta (Homo sapiens) (UniProt Q92731). Nature of the experiment: OT_ER_ERbERb_0480: Odyssey Thera (OT) 8-hour HEK293T Protein-Complementation Assay for Estrogen Receptor-beta/-beta Homodimer (AID 2283357).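 Note: active means signal gain over DMSO baseline.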 The gist of the method:
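Cells (HEK293T, stable ER-beta LBD PCA pair) are treated 8 hours, fixed and Draq5-stained; signal is fluorescence intensity increase relative to vehicle, fitted in the gain direction.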
For `Nc1ccc(Oc2ccc(N)cc2)cc1`, the compound was called inactive. In the case of `CN(C)c1ccc(C(=O)c2ccc(N(C)C)cc2)cc1`, the result was inactive. As for `CCN(CC)CCO`, the compound was classed as inactive. For the compound `CN(C)C(=O)Nc1ccc(Cl)cc1`, the result was inactive.

With `CC(C)(C)OOC(=O)c1ccccc1`, the compound was classed as inactive. Same read-out and setting: next, `CCCCCCCCOC(=O)c1ccc(C(=O)OCCCCCCCC)c(C(=O)OCCCCCCCC)c1`: “inactive”; `COC(=O)Nc1nc2ccccc2[nH]1`: “inactive”. Take `CC(C)(OOC(C)(C)c1ccccc1)c1ccccc1`: the AC50 was 3.31 µM (active).

In a further experiment the target is human Peroxisome Proliferator-activated Receptor alpha (PPARa), PPARA (gene 5465) (UniProt Q07869). Nature of the experiment: NVS_NR_hPPARa: NovaScreen (NVS) Nuclear Receptor Binding Assay for human Peroxisome Proliferator-activated Receptor alpha (PPARa) (AID 2283359).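 Note: activity means loss of TR-FRET signal versus DMSO baseline.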 Put shortly: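 Chemicals were first screened in duplicate at 25 uM, and active ones were retested across concentration series. Binding was monitored by TR-FRET one hour after dosing, with decreased signal against DMSO counted as activity.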
human Peroxisome Proliferator-activated Receptor alpha (PPARa), PPARA (gene 5465), sequence (Q07869 whole entry, looked up): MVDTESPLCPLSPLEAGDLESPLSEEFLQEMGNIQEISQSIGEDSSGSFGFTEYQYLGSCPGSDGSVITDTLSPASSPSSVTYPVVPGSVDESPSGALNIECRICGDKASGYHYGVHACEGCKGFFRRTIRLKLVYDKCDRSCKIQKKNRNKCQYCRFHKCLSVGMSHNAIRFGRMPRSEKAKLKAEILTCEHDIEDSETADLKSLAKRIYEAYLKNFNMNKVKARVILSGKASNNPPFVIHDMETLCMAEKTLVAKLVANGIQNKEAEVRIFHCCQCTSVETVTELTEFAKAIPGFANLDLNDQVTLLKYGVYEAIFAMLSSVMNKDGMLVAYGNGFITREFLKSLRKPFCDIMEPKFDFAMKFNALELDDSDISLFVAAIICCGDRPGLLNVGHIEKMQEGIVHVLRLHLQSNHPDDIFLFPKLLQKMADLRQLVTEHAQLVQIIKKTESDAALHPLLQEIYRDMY
Regarding `CCOC(=O)[C@]1(c2ccccc2)Oc2ccccc2[C@@H]1N`, the outcome was inactive.

With `Nc1ccc(Oc2ccc(N)cc2)cc1`, the outcome was inactive. With `CCN(CC)N=O`, the outcome was inactive.

As for `CS(=O)(=O)NC(=O)c1cc(Oc2ccc(C(F)(F)F)cc2Cl)ccc1[N+](=O)[O-]`, the compound was called inactive. In the case of `Cc1cc(N=Nc2ccccc2C)ccc1N`, the compound was classed as inactive. With `c1ccc(NNc2ccccc2)cc1`, the compound was called inactive. On the same count and under the same terms, the entry for `C=CCc1ccc2c(c1)OCO2` is “inactive”. Consider `Oc1ccc2ccc3cccc4ccc1c2c34`, for which the compound was classed as inactive.

On to `CC(C)(C)OOC(=O)c1ccccc1`, for which the outcome was inactive.

Consider `Oc1ccccc1Cl`, for which the compound was called inactive. For the compound `CCCCOC(=O)c1ccccc1C(=O)OCc1ccccc1`, the result was inactive. As for `O=C(O)C1C2CCC(O2)C1C(=O)O` (stereo not drawn), the outcome was inactive. For `Cc1cccc(N)c1N`, the call was inactive.

The target in a further experiment is PGR (gene 5241) (UniProt P06401). As to the kind of experiment: NVS_NR_hPR: NovaScreen (NVS) Nuclear Receptor Binding Assay for human Progestron Receptor (PR) (AID 2283360).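 Note: active means loss of bound radioligand signal versus DMSO baseline.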 Put shortly: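 T47D-derived receptor preparation, cell-free, with tritiated or iodinated radioligand displacement measured by scintillation 18 h post-dosing. Single 25 uM duplicate screen, then concentration series; signal loss relative to DMSO.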
PGR (gene 5241), sequence (P06401 whole entry, looked up): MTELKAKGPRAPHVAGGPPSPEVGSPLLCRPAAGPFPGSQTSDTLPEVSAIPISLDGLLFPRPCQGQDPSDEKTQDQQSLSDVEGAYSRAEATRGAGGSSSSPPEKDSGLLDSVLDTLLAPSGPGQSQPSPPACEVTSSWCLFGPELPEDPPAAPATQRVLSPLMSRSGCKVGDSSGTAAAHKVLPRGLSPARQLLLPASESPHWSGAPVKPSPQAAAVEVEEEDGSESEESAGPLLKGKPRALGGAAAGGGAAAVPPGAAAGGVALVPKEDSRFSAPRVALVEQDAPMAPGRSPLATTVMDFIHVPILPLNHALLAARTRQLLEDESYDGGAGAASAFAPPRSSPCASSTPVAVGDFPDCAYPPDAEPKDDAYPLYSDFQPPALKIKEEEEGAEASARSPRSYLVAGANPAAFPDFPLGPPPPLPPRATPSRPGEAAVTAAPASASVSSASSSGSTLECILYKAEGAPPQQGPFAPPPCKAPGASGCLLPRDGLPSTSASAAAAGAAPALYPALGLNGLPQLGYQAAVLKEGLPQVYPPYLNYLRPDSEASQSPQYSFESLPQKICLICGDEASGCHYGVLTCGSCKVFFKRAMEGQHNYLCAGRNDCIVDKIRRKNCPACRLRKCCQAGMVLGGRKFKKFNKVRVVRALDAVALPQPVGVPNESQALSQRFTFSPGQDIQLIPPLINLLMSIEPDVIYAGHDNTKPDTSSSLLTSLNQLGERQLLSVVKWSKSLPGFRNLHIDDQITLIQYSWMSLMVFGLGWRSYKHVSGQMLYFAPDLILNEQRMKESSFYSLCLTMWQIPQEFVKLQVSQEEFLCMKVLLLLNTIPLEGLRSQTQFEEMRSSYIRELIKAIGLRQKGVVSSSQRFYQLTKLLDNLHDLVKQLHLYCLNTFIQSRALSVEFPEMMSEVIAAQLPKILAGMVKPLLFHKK
With `O=Cc1ccco1`, the call was inactive.

As for `C[C@]12C=CC3=C4CCC(=O)C=C4CC[C@H]3[C@@H]1CC[C@@H]2O`, the AC50 is 0.00382 µM (active).

As to `[As]#[In]`, the result was inactive. Consider `C1=Cc2cccc3cccc1c23`, for which the compound was classed as inactive. On to `CCN(CC)CCO`, for which the compound was classed as inactive. In the case of `Oc1ccc2ccc3cccc4ccc1c2c34`, the outcome was inactive. On to `Nc1ccc([N+](=O)[O-])cc1`, for which the compound was classed as inactive. In the case of `c1ccc(C2CO2)cc1` (stereo not drawn), the outcome was inactive.

As for `c1ccc2c(c1)-c1cccc3cccc-2c13`, the outcome was inactive.

With `CCCCCCCCOC(=O)c1ccc(C(=O)OCCCCCCCC)c(C(=O)OCCCCCCCC)c1`, the result was inactive. Consider `Cc1ccc(N=C=O)cc1N=C=O`, for which the compound was called inactive.
